Screening data from PubChem.
Pf growth 48h = Primary qHTS for delayed death inhibitors of the malarial parasite plastid, 48 hour incubation; Potency, µM (series often up to 28.7 µM), inactives show top-dose activity change, negative = inhibition, hits mostly inhibitors; P. falciparum luciferase growth in erythrocytes, 48 h; 5.9% of 310,000 active; note: potency is the fitted concentration of half-maximal effect; % is set by controls: 0 for no effect and ±100 for the full control effect
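Erythrocytes infected with P. falciparum carrying an integrated firefly luciferase reporter (2% hematocrit, 0.1% parasitemia final) were exposed to compounds in RPMI 1640 with 0.5% Albumax at 37 C, 5% CO2. Growth inhibition was scored as reduced luminescence.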
HCMV antiviral = qHTS Assay for inhibitors of the human cytomegalovirus (HCMV). 4.5% of 410,000 active. activity change, negative = inhibition, % at 57.5 µM. HFF cells, HCMV-luciferase reporter, 72 h; hits give low values; in the data active = activity change below about -60%; inconclusive = no clear call, values can overlap the other calls; inactive = above about -39%; note: % is set by controls: 0 for no effect and ±100 for the full control effect
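Human foreskin fibroblasts infected with luciferase-reporter HCMV at MOI 1 PFU/cell, compounds at two doses. Luciferase measured 72 h post infection; normalized to buffer-only basal and Salinomycin (10uM) controls.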
CHX counter = Cycloheximide Counterscreen for Small Molecule Inhibitors of Shiga Toxin. cell reporter, cycloheximide protein synthesis inhibition counterscreen. max response, %. 12% of 300,000 active; in the data active = max response mostly above about 13%, no sharp cut-off; inactive = mostly below about 14%; note: read at 38.3 µM for the half of the compounds with a filed dose; 0% is about no effect
Pf growth 96h = Primary qHTS for delayed death inhibitors of the malarial parasite plastid, 96 hour incubation | 6.9% of 320,000 active | P. falciparum luciferase reporter growth, 96 h | Potency, µM (series often up to 28.7 µM), for the others: at the top dose activity change, negative = inhibition, actives largely listed as inhibitors; note: potency is the fitted concentration of half-maximal effect; % is set by controls: 0 for no effect and ±100 for the full control effect
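Erythrocytes infected with luciferase-expressing P. falciparum were dispensed at 2% hematocrit and 0.05% parasitemia (final), then incubated with compounds 96 hours at 37 C in 5% CO2. Luminescence after detection reagent addition reported growth.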
Shiga inhibitor = A qHTS for Small Molecule Inhibitors of Shiga Toxin; inhibition, % at 38.7 µM; Vero cells, Shiga toxin protein synthesis inhibition reporter; 9.2% of 290,000 active; in the data active = inhibition mostly above about 28%, no sharp cut-off; inactive = mostly below about 43%; note: 0% is about no effect
Numbers without * were called inactive; u = inconclusive; x = no result shown. A selection: hits, their analogues and other compounds. The true share with any hit is near 20%. Unless noted, calls come from the whole dose curve; as a rule, active = well fitted inhibition curve with a large enough effect; inconclusive = small, poorly fitted or top-dose-only effect, or another doubt; inactive = no such curve, though single readings can be large or run the other way.

SMILES	Pf growth 48h	HCMV antiviral	CHX counter	Pf growth 96h	Shiga inhibitor
COCOc1ccc(-c2ncc(OCCN3CCCC3=O)nc2NC(=O)c2cc3ccccc3s2)cc1	x	-101*	x	x	x
O=C(N/N=C/c1ccc2c(c1)OCO2)c1ccc(Br)o1	214%	37	81*	-6%	139*
CCc1ccccc1NC(=O)c1cc(-c2cccc(O)c2)on1	x	0	20*	-10%	61
CC(C)(C)C(=O)c1sc(Nc2ccccc2)nc1N	u	84	59*	1%	68*
C=CCn1c(SCC(=O)Nc2cc(C)nn2-c2ccccc2)nnc1C1CCCCC1	-15%	-7	14	12µM*	-12
Cc1ccc(-n2c(COc3ccccc3)nnc2SCC(=O)O)cc1	x	-4	x	x	x
Cc1cc(NC(=O)c2ccc3c(c2)C(=O)N(C)C3=O)no1	x	28	3	2.9µM*	-1
CC(C)(C)OC(=O)C(Oc1ccccc1[N+](=O)[O-])C(=O)OC(C)(C)C	x	-29	x	x	x
O=C(c1ccco1)N1CCN(C/C=C/c2ccccc2)CC1	31%	141	10	-4%	22
COc1ccc(/C=C(/NC(=O)c2ccccc2)C(=O)N2CCCCC2)cc1OC	u	0	4	u	14
Oc1c(/C=N/Nc2cccc3cccnc23)ccc2ccccc12	5.9µM*	73	74*	9%	90*
COc1ccc(C(O)c2nc3ccccc3s2)cc1 (stereo not drawn)	0%	x	-3	34%	20
Cc1ccc(N2Cc3ccccc3OC(C)C2=O)cc1 (stereo not drawn)	x	2	-5	9.3µM*	-18
CCC(COC(=O)Nc1cccc(C)c1)NC(=O)OCC(C)C (stereo not drawn)	u	-4	36*	7%	87*
CN(CC(=O)Nc1ccc(S(=O)(=O)N2CCCC2)cc1)Cc1ccc(Cl)cc1Cl	u	-36	-2	u	-11
COC(=O)c1sc2nc(N)c(C#N)cc2c1N	57%	-4	30*	-14%	73*
CNc1oc(-c2ccccc2)nc1C#N	21%	41	20*	150%	38*
S=C(Nc1cccc(Br)c1)c1ccccc1	-3%	-74*	45*	u	109*
CCCc1nc(SCC(=O)N2c3ccccc3CC2C)c2c(C)c(C)sc2n1 (stereo not drawn)	u	u	-3	u	-18
c1ccc(-c2nnc3ccc(N4CCCC4)nn23)cc1	-2%	-22	-2	1µM*	8
COc1cc2c(cc1OC)/C(=C/C#N)NC(C)(C)C2	9.3µM*	-28	-4	u	-9
COc1ccc(C2=NOC(C)(c3nnc(-c4ccc(Cl)cc4)o3)C2)cc1 (stereo not drawn)	x	-1	x	x	x
Cc1ccc(-c2csc3nc(SCC(=O)N(C)C)n(Cc4ccccc4)c(=O)c23)cc1	13µM*	37	-1	u	11
COc1ccc(C(=O)Nc2ccc(N3CCN(C)CC3)cc2)cc1	107%	44	48*	0.093µM*	x
Cc1cccc(NC(=O)Cn2c(=O)nc(-c3ccccc3)c3ccccc32)c1C	x	28	x	x	x
SMILES	Pf growth 48h	HCMV antiviral	CHX counter	Pf growth 96h	Shiga inhibitor
CCSc1nc(C)cc(Oc2ccc(=O)n(C)n2)n1	2%	60	-2	-13%	-1
O=C(CCl)N(C/C=C/c1ccccc1)c1ccc2c(c1)OCCO2	u	58	52*	u	164*
CC(C)c1ccc(/C=C/C(=O)Nc2nn[nH]n2)cc1	39%	x	13*	12%	28
COc1ccc(/C=C2/CCOC2=O)cc1	20%	8	18*	31%	-2
COc1ccc(C2=NN(C(=O)COc3ncnc4ccccc34)C(c3ccco3)C2)cc1 (stereo not drawn)	-22%	50	-4	u	-10
CS(=O)(=O)c1ncc(Cl)c(C(=O)N2CCN(c3cccc(Cl)c3)CC2)n1	x	-101*	-16	x	-20
C=Cc1ccc(Cn2c(C)c(C(=O)NCc3cccc(C)c3)sc2=O)cc1	x	-65*	x	x	x
CC(=O)Nc1ccc(C)cc1NC(C)=O	-13%	-2	7	x	-3
Cc1ccc2nc(NC(=O)c3ccc(N4C(=O)CCC4=O)cc3)sc2c1	83%	-3	31*	u	51*
CCN(CC(=O)NCc1ccc(Cl)cc1)C(=O)CN1C(=O)NC(CC)(c2ccccc2)C1=O (stereo not drawn)	-6%	34	-3	-14%	-12
CSc1nnc2c(n1)[nH]c1c(C)cccc12	8.3µM*	10	13	5.2µM*	57
Cc1nn2c(=O)cc(COC(=O)c3cccc(NC(=O)c4cccs4)c3)nc2s1	x	-11	x	x	x
Nc1nnc(SCc2c(F)cccc2Cl)s1	115%	20	12	7%	33
CCS(=O)(=O)c1ncc(Cl)c(C(=O)N2CCN(c3cccc(Cl)c3)CC2)n1	x	-101*	x	x	x
NC(=NCCc1ccccc1)NS(=O)(=O)c1ccccc1	14%	-14	-5	-11%	-3
CCCCN(CC)CCCNC(=O)c1cn(CC)c2ccc(S(=O)(=O)N3CCOCC3)cc2c1=O	x	-4	x	x	x
N#Cc1c(N)nc2c3c(sc(=N)c2c1N)NC(=O)CC3c1ccccc1 (stereo not drawn)	u	11	-3	-23%	-6
Cc1cc(C)cc(NC(=O)CN2C(=O)COc3ccc(S(=O)(=O)N4CCCC4)cc32)c1	0%	-3	1	u	4
CCOc1ccc2oc(C(=O)Nc3ccc4c(c3)OCO4)c(C)c2c1	91%	13	25*	89%	106*
